MazF activator = MazEF (E. coli) toxin RNase activation; FAM/BHQ RNA-DNA oligo cleavage fluorescence, 5 h; activation, % at 20 µM; hit rate 0.32% among 350,000; AID 504720; P0AE70; in the data active means activation above about 50%
Target sequence (P0AE70 whole entry, looked up): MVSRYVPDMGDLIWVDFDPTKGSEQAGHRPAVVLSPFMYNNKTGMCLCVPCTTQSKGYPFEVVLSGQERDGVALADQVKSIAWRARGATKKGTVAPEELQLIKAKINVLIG
Anthrax LF inh2 = blocks Bacillus anthracis lethal factor protease | P15917 | multiplex microsphere protease cleavage assay, LF | inhibition, % at 10 µM | hit rate 0.12% among 360,000 | AID 588501; further: plate controls were buffer without enzyme for full effect and enzyme alone for no effect
BoNT F protease = BoNT F light chain protease inhibition. Multiplex microsphere protease cleavage assay, flow cytometry. inhibition, % at 10 µM. hit rate 0.22% among 360,000. AID 588497; in the data active means inhibition above about 35%, passing the limit was not always enough; inconclusive means no clear call, values can overlap the other calls; further: plate controls were buffer without enzyme for full effect and enzyme alone for no effect
Autofluor counter = compound fluorescence in toxin protease inhibitor counterscreen; compound autofluorescence counterscreen, microsphere flow cytometry; hits give high values; fluorescence intensity (concentration not given with the values); hit rate 3.1% among 360,000; AID 624483; in the data active means fluorescence intensity above about 16000; inconclusive means no clear call, values can overlap the other calls
BoNT A protease = blocks Botulinum neurotoxin A light chain protease; inhibition, % at 10 µM; hit rate 0.17% among 360,000; multiplex microsphere protease substrate cleavage, flow cytometry; further: plate controls were buffer without enzyme for full effect and enzyme alone for no effect
* marks the source's active call; other numbers are inactive results; ? = inconclusive; nt = no result given; + = active, no number. Only some compounds are listed: those with a hit (about 3.7% of all), similar ones and a draw of the others. Unless noted, no stated cut-off is given here; in the data, active means inhibition above about 30%; inconclusive means no clear call, values can overlap the other calls; inactive means below that.

SMILES	MazF activator	Anthrax LF inh2	BoNT F protease	Autofluor counter	BoNT A protease
Cc1cc(C)n(-c2nc3ccccc3nc2N2CCCC2)n1	3.7	1.2	4.1	19617*	3.2
CN(C)c1cc(-c2ccc([N+](=O)[O-])cc2)oc(=O)c1Cl	54.3*	nt	nt	nt	nt
COc1cccc(C(=O)NC2=NCCS2)c1OC	7.1	-7.4	-1.0	19499*	?
CN(c1ccccc1)S(=O)(=O)c1cccc(NC(=O)Cn2cnc3ccccc3c2=O)c1	5.4	-2.4	?	5034	-1.2
COc1cccc(/C=C/C(=O)OCC(=O)c2ccc(Br)cc2)c1	-3.2	-5.3	2.1	3698	-0.4
COc1cccc(C(=O)Cn2c(N3CCOCC3)nc3c2c(=O)n(C)c(=O)n3C)c1	5.1	-2.9	-0.6	16198*	-0.5
CCOC(=O)N1CCN(C(=O)c2cccn3c(=O)c4cc(Br)ccc4nc23)CC1	2.9	-7.4	-1.0	4184	0.8
CCOC(=O)N1CCC(NC(=O)C2CCCN(c3nc4ccccc4o3)C2)CC1 (stereo unspecified)	2.8	2.3	-5.1	25111*	-2.9
CC(C)CCCN1C(N(C)C)=NC[C@@H]1C	6.2	6.3	7.0	2921	0.0
Cc1ccc(S(=O)(=O)N(CC(=O)N/N=C/c2ccco2)Cc2ccccc2)cc1	-2.9	-3.8	1.5	22458*	?
CCOC(=O)CNC(=S)N(Cc1ccco1)Cc1ccccc1Cl	-3.0	7.7	-15.7	4096	-2.6
O=C(CSc1ncnc2c1oc1ccccc12)Nc1ccc2c(c1)OCCO2	5.8	-2.4	-4.5	17420*	-3.6
Cc1cc(NC(NC(=O)c2ccco2)(C(F)(F)F)C(F)(F)F)no1	1.6	-0.3	-3.9	17442*	-2.1
CCOC(=O)Cn1c(=O)c(F)cn(Cc2ccc(OC)c([N+](=O)[O-])c2)c1=O	-2.4	9.2	23.0	3577	0.3
COc1cccc(C2=NOC(C(=O)N3CCOCC3)C2)c1 (stereo unspecified)	0.8	0.6	1.0	8080	-1.7
Cn1c(=O)n(Cc2ccccc2)c(=O)c2c1nc(NCC1CCCO1)n2Cc1ccccc1 (stereo unspecified)	-0.2	-4.2	-3.2	24036*	-0.8
CCOc1ccccc1C(=O)NC1CCN(Cc2nnnn2C2CCCC2)CC1	10.5	-1.7	0.5	22337*	?
CN(N=Cc1ccc([N+](=O)[O-])cc1)c1ccccn1	+	-8.0	-2.0	4035	-0.3
Cc1c(-c2cccs2)[n+](=O)c2c(n1[O-])CCCC2	4.5	-21.8	10.8	20042*	4.5
CCSc1ncnc2sc3c(c12)CCC3	-6.6	-1.0	0.8	20242*	1.1
Cc1c(C(=O)NC2=NCCS2)oc2ccccc12	-11.2	-0.9	-11.8	21128*	-1.3
Clc1ccc(-c2csc(N/N=C/c3cccnc3)n2)c(Cl)c1	-4.5	-2.2	-8.5	6647	0.4
CC(C)c1ccc(-n2cnn(-c3ncccc3[N+](=O)[O-])c2=O)cc1	12.0	-5.8	-14.4	5576	-2.0
Cc1noc(C)c1CC(=O)N1CCCC(C(=O)c2ccc(C(C)(C)C)cc2)C1 (stereo unspecified)	-11.6	0.6	-1.6	2565	-0.6
O=C(Nc1cccc(-c2nc3ncccc3o2)c1)c1cc2ccccc2o1	-1.8	-0.2	-16.4	4703	-1.1
SMILES	MazF activator	Anthrax LF inh2	BoNT F protease	Autofluor counter	BoNT A protease
COc1ccccc1CNC(=O)c1ccc(S(=O)(=O)N2CCCC2)cc1	-1.0	-0.7	-2.5	24898*	-1.3
Cc1sc2ncnc(N/N=C/c3cccc(O)c3)c2c1C	5.0	-0.4	-8.7	2515	-1.6
Cc1ccc(C(=O)NCC(=O)OCC(=O)Nc2ccc(Cl)cc2C(F)(F)F)cc1C	3.9	-0.5	38.3*	2860	5.0
O=C(NCc1cccc(Cl)c1)c1cccnc1	-6.1	-2.1	-8.6	18154*	?
Nc1nnc(SCc2ccc(Cl)cc2)s1	2.5	-8.2	-5.6	3251	-0.2
COC(=O)CCCC(=O)N1CCC(CO)(CCc2ccccc2)CC1	7.2	nt	nt	nt	nt
CCOc1ccccc1NC(=O)CSc1nnc2c(CC)c(C)nc(N)n12	-1.6	-4.6	-14.7	11678	-1.8
Cc1ccccc1OCC(=O)OC(C(=O)c1ccccc1)c1ccccc1 (stereo unspecified)	5.8	0.3	0.2	2505	-0.1
CC1(C)CC(=O)C=C(NCCc2c[nH]c3ccccc23)C1	-5.5	-5.3	-7.3	6194	-0.1
COc1ccc(CCC(=O)OCC(=O)N(CC(C)C)c2c(N)n(Cc3ccccc3)c(=O)[nH]c2=O)cc1	7.8	-5.6	-3.0	?	-20.1
COc1ccc(N2CCN(C(=O)CCCOc3cc(=O)n(C)c4ccccc34)CC2)cc1	1.7	-3.9	-4.3	23028*	-1.0
COc1ccc(C(C(=O)NC2CCCC2)N(C(=O)c2snc(-c3ccc(F)cc3)c2N)c2ccc(OC)cc2)cc1 (stereo unspecified)	-3.2	0.5	0.1	21490*	-1.3
COC(=O)[C@]1(C)N[C@H](CN(C)C(=O)Nc2ccc(C(F)(F)F)cc2)[C@@H]2C(=O)N(C)C(=O)[C@@H]21	1.2	-7.5	-1.5	3846	-0.5

High-throughput results: PubChem, several laboratories
